Results reported in PubChem BioAssay (Tox21).
Several values for one entry are separate records, joined by “and”; a condition that tells them apart may be missing. Equal values may be shown once. Inconclusive results are not listed. A structure can be active in one record and inactive in another. Activity calls are given as the source filed them. Unless noted, calls follow the shape of the dose curve; as a rule, active = well fitted curve in the direction sought with a large enough effect in the repeat runs; inconclusive = weak or mixed curves; inactive = no such curve, though single readings can be large; an effect the other way counts as inactive or inconclusive.

Experiments:
[1] = molecular target: Luciferin 4-monooxygenase (Photinus pyralis) (UniProt P08659); assay: qHTS assay to identify small molecule inhibitors of firefly luciferase (AID 1224835); also: nearly all actives have a fitted effect of over 25% in size; also: potency is read from the fitted curve at half-maximal effect
Chain of Luciferin 4-monooxygenase (Photinus pyralis) (P08659 whole entry, looked up): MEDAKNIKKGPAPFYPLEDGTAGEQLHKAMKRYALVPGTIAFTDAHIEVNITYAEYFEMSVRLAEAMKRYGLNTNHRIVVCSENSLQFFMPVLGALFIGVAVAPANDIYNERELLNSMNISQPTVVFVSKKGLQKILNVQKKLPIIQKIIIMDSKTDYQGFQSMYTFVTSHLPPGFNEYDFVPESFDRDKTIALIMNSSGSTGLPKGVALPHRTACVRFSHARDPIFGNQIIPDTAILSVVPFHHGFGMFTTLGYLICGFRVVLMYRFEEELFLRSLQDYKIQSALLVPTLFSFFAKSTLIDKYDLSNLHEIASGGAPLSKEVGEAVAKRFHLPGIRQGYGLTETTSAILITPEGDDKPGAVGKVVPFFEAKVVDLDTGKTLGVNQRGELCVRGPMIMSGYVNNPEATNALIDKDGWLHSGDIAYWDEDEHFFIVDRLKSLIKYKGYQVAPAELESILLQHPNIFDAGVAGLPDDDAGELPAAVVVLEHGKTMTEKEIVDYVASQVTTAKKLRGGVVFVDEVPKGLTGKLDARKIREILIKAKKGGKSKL
Method in brief: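 Inhibition of purified Photinus luciferase is measured by luminescence. Substrate levels (D-luciferin, ATP) sit at their KM values. Each compound is tested in a concentration series.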

[2] = qHTS assay to identify small molecule agonists of the constitutive androstane receptor (CAR) signaling pathway - cell viability counter screen (AID 1224836); also: nearly all actives have a fitted effect of over 45% in size
Method in brief: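 HepG2 cells stably carrying hCAR and a CYP2B6-2.2kb reporter; 15-concentration compounds plus PK11195 (final 0.75 uM), 23 hr at 37 C/5% CO2. Viability read by CellTiter-Fluor fluorescence.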

[3] = qHTS assay to identify small molecule antagonists of the constitutive androstane receptor (CAR) signaling pathway - cell viability counter screen (AID 1224837); also: nearly all actives have a fitted effect of over 45% in size
Method in brief: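 Fluorescence from CellTiter-Fluor served as the viability signal. Human hepatoma HepG2 cells stably bearing hCAR and CYP2B6-2.2kb received compound plus CITCO (50 nM final) for 23 hr.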

[4] = molecular target: Nuclear receptor subfamily 1 group I member 3 (Homo sapiens) (UniProt Q14994); assay: qHTS assay to identify small molecule antagonists of the constitutive androstane receptor (CAR) signaling pathway (AID 1224838);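 also: HepG2 cells stably expressing hCAR with CYP2B6 luciferase reporter stimulated by CITCO; nearly all actives have a fitted effect of over 40% in size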; also: potency is read from the fitted curve at half-maximal effect
Chain of Nuclear receptor subfamily 1 group I member 3 (Homo sapiens) (Q14994 whole entry, looked up): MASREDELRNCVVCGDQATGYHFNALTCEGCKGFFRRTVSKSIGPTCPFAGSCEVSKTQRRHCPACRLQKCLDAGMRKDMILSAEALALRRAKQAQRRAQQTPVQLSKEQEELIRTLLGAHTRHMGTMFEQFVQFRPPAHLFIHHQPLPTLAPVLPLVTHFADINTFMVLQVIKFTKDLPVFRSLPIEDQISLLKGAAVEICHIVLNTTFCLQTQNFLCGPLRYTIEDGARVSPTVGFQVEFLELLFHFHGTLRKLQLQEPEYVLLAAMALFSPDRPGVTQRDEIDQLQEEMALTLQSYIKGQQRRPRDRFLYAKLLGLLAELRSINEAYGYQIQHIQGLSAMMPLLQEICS
Method in brief: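 Quantitative HTS in double-stable HepG2-CYP2B6-hCAR cells. After 4 h plating, cells get compound (15 concentrations) and CITCO at 50 nM final, incubate 24 h at 37 C, then ONE-Glo luminescence is read.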

[5] = molecular target: Nuclear receptor subfamily 1 group I member 3 (Homo sapiens) (UniProt Q14994); assay: qHTS assay to identify small molecule agonists of the constitutive androstane receptor (CAR) signaling pathway (AID 1224839); also: nearly all actives have a fitted effect of over 15% in size; also: potency is read from the fitted curve at half-maximal effect;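 as to activation: HepG2 cells stably carrying human CAR and a CYP2B6 luciferase reporter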
Method in brief: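 HepG2 cells stably co-transfected with hCAR and a CYP2B6-2.2kb luciferase reporter; compounds at 15 concentrations with 0.75 uM PK11195 present. After 24 hr at 37 C, luciferase read by ONE-Glo luminescence.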

[6] = qHTS assay to identify small molecule antagonists of the estrogen related receptor signaling pathway with the pleiotropic PPARgamma coactivator (PGC) from Tox21 10K library - cell viability counter screen (AID 1224840; active = well fitted cell-killing curve with a large enough effect in the repeat runs, not every such curve was filed as active; also: nearly all actives have a fitted effect of over 40% in size)
Method in brief: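 Compounds in DMSO, alongside positive and negative controls, were pinned onto PGC/ERR cells (2,000 per well). Exposure lasted 17.5 hours at 37 C, followed by a 30-minute CellTiter-Fluor incubation and fluorescence reading.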

[7] = molecular target: Thyrotropin receptor (Homo sapiens) (UniProt P16473); assay: qHTS assay to identify small molecule agonists of the thyroid stimulating hormone receptor (TSHR) signaling pathway (AID 1224843; calls by dose curve; also: nearly all actives have a fitted effect of over 45% in size)
Chain of Thyrotropin receptor (Homo sapiens) (P16473 whole entry, looked up): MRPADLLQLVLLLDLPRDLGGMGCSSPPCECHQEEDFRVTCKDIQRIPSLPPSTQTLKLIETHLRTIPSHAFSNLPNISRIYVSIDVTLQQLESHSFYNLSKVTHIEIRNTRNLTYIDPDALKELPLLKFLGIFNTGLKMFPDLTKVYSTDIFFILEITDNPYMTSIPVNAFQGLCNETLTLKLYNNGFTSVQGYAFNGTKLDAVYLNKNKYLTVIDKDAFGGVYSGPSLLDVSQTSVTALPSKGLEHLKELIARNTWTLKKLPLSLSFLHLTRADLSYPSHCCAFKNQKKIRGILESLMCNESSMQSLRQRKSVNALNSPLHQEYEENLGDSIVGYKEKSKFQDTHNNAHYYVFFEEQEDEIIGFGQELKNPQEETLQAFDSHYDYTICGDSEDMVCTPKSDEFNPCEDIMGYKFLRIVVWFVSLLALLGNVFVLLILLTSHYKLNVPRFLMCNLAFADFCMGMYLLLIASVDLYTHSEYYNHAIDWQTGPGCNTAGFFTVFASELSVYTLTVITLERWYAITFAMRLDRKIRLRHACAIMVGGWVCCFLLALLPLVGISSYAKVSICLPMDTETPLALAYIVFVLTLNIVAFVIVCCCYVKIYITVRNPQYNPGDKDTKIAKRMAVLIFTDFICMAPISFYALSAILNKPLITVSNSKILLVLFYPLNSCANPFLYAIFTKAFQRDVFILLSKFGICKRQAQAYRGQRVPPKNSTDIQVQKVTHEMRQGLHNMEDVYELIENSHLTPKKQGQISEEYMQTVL
Method in brief: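 Screening of the Tox21 10K collection used HEK293 cells engineered with TSHR at 800 cells per well. After a 30-min room-temperature compound exposure, HTRF cAMP reagents were added and fluorescence recorded 1 h later.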

[8] = qHTS assay to identify small molecule agonists of the hypoxia (HIF-1) signaling pathway - cell viability counter screen (AID 1224844; calls by dose curve; also: nearly all actives have a fitted effect of over 50% in size; also: potency is read from the fitted curve at half-maximal effect)
Method in brief: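 Luminescent ATP content (CellTiter-Glo, 30 min, room temperature) served as the viability measure in HRE-bla ME-180 cells exposed to compounds for 17 hrs in low-serum medium (0.5% dialyzed FBS).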

[9] = qHTS assay to identify small molecule agonists of H2AX (AID 1224845; active = well fitted activation curve with a large enough effect in the signal ratio in the repeat runs, not every such curve was filed as active; the % refers to the signal ratio; also: potency is read from the fitted curve at half-maximal effect)
Method in brief: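 Phospho-H2AX Ser139 measured by HTRF (ex 320 nm; em 665 and 620 nm) after 24 hr antibody incubation. Compounds, 15 concentrations, 0.76% DMSO, were applied to CHO-K1 cells for 3hr at 37C before lysis.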

[10] = qHTS assay to identify small molecule agonists of H2AX - cell viability counter screen (AID 1224847; calls by dose curve; also: nearly all actives have a fitted effect of over 30% in size; also: potency is read from the fitted curve at half-maximal effect)
Method in brief: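 CHO-K1 cells plated overnight at 37C, then exposed 3 h at 37C to compounds at 15 concentrations (0.76% DMSO final). Viability by CellTiter-Glo luminescence after 30 min at room temperature.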

[11] = qHTS RealTime-Glo MT Cell Viability Assay in HepG2 cells - 24 hour (AID 1224867); also: nearly all actives have a fitted effect of over 50% in size
Method in brief: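 Viability was tracked continuously by NanoLuc luminescence from prosubstrate reduced by living HepG2 cells, at successive time points over 40 h of compound exposure. Cells with reagent were preincubated 5 h at 37 °C before compound addition.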

[12] = qHTS RealTime-Glo MT Cell Viability Assay in HEK293 cells - 32 hour (AID 1224868); also: nearly all actives have a fitted effect of over 50% in size; also: potency is read from the fitted curve at half-maximal effect
Method in brief: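 Viability tracked continuously by luminescence as live cells reduce a prosubstrate for NanoLuc; HEK293 cells preincubated 5 h, compound-treated at 37 C, and read at 0, 8, 16, 24, 32 and 40 h.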

[13] = A CellTox Green Cytotoxicity Assay to monitor cytotoxicity in HEK293 cells - 0 hour (AID 1224869); also: nearly all actives have a fitted effect of over 50% in size; also: potency is read from the fitted curve at half-maximal effect
Method in brief: (§1)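 Each value comes from one timepoint of a single continuous run in which HEK293 cells with CellTox Green were exposed to compound for up to 40 h at 37 C, dye fluorescence rising with cell death.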

[14] = qHTS RealTime-Glo MT Cell Viability Assay in HepG2 cells - 40 hour (AID 1224870); also: nearly all actives have a fitted effect of over 50% in size
Method in brief: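 Real-time viability: cells seeded at 600 per well together with NanoLuc and cell-permeant prosubstrate, compounds added after 5 h incubation. Luminescence tracked at 0, 8, 16, 24, 32 and 40 h of exposure.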

[15] = A CellTox Green Cytotoxicity Assay to monitor cytotoxicity in HEK293 cells - 40 hour (AID 1224871); also: nearly all actives have a fitted effect of over 45% in size; also: potency is read from the fitted curve at half-maximal effect
Method in brief: as §1

[16] = qHTS assay to identify small molecule agonists of the hypoxia (HIF-1) signaling pathway (AID 1224846; active = well fitted activation curve with a large enough effect in the signal ratio in the repeat runs, not every such curve was filed as active; the % refers to the signal ratio)
Method in brief: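 Measured by blue/green FRET after loading CCF4-AM: beta-lactamase expressed from a hypoxia response element in ME-180 cells. Test agents were delivered in DMSO and left 17 hrs; cells had been plated 5 hrs earlier in low-serum (0.5% dialyzed FBS) medium.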

[17] = qHTS assay to identify small molecule antagonists of the estrogen related receptor signaling pathway with the pleiotropic PPARgamma coactivator (PGC) from Tox21 10K library (AID 1224841; call rule not given here)
Method in brief: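 Compound exposure ran 18 hours at 37 C in PGC/ERR cells (2,000/well) that had first rested 6 hours in a 37 C/5% CO2 incubator. Luciferase activity was then detected with One-Glo after a 30-minute room-temperature step.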

[18] = qHTS assay to identify small molecule agonists of the estrogen related receptor signaling pathway with the pleiotropic PPARgamma coactivator (PGC) from Tox21 10K library (AID 1224842); also: nearly all actives have a fitted effect of over 15% in size; also: potency is read from the fitted curve at half-maximal effect
Method in brief: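 Luminescence from One-Glo (30 min, room temperature) measured after PGC/ERR cells had 18 h at 37 C with pinned compound (23 nL in DMSO). Cells had been seeded at 2,000 per well and pre-incubated 6 h.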

[19] = qHTS assay to identify small molecule antagonists of the estrogen related receptor (ERR) signaling pathway from Tox21 library (AID 1224848); also: nearly all actives have a fitted effect of over 50% in size
Method in brief: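 Antagonist-mode screen of the Tox21 10K library in an NTP-provided ERR reporter cell line; 18 h compound exposure at 37 C, luminescence measured with ONE-Glo.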

[20] = qHTS assay to identify small molecule agonists of the estrogen related receptor (ERR) signaling pathway from Tox21 library (AID 1224849; calls by dose curve; also: nearly all actives have a fitted effect of over 15% in size); conditions: ERR reporter cell line, ONE-Glo luciferase, 18 h
Method in brief: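 We plated ERR reporter cells, waited 6 h, added compounds in DMSO by pin tool and incubated them 18 h at 37 C. ONE-Glo was then added and luminescence read after 30 min.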
% is scaled to controls: 0 for no effect and ±100 for the full control effect.

COCC(C)N (configuration not stated)
inactive: Potency [1] | Potency [2] | Potency [3] | Potency [4] | Potency [5] | Potency [6] | Potency [7] | Potency [8] | Potency [9] | Potency [10] | outcome [11] | Potency [12] | Potency [13] | outcome [14] | Potency [15]

CCCCOC(=O)CCCCCCCCC(=O)OCCCC
inactive: Potency [1] | Potency [2] | Potency [3] | Potency [4] | Potency [5] | Potency [6] | Potency [8] | Potency [9] | outcome [16] | Potency [10] | outcome [11] | Potency [12] | Potency [13] | outcome [14] | Potency [15]

C1CNCCN1
inactive: Potency [1] | Potency [3] | Potency [4] | Potency [5] | Potency [6] | Potency [7] | Potency [8] | Potency [9] | Potency [10] | outcome [11] | Potency [12] | Potency [13] | outcome [14] | Potency [15]

CCN(CC)CCOC(=O)c1ccc(N)cc1
inactive: Potency [1] | Potency [3] | Potency [4] | Potency [5] | Potency [6] | Potency [17] | Potency [18] | Potency [8] | Potency [9] | Potency [10] | Potency [19] | activity change, positive = activation ([20]; at 42.5 µM (top of the series)) 3.59% | activity change, positive = activation ([20]; at 92.4 µM (top of the series)) 2.93% | outcome [11] | Potency [12] | Potency [13] | outcome [14] | Potency [15]

CCN1CCCC1=O
inactive: Potency [1] | Potency [3] | Potency [4] | Potency [5] | Potency [6] | Potency [7] | Potency [8] | Potency [9] | outcome [16] | Potency [10] | outcome [11] | Potency [12] | Potency [13] | outcome [14] | Potency [15]

C=CC(=O)NC(C)(C)CS(=O)(=O)O
inactive: Potency [1] | Potency [3] | Potency [4] | Potency [5] | Potency [6] | Potency [7] | Potency [8] | Potency [9] | Potency [10] | outcome [11] | Potency [12] | outcome [14]
inactive and 43.6 µM (active): Potency [13] | Potency [15]

CC1=C(/C=C/C(C)=C/C=C/C(C)=C/C(=O)O)C(C)(C)CCC1
inactive: Potency [2] | Potency [3] | Potency [4] | Potency [6] | Potency [9] | Potency [10] | outcome [11] | Potency [12] | Potency [13] | outcome [14] | Potency [15]
active: Potency [1] 39.9 µM and 27.5 µM | Potency [5] 27.3 µM and 24.3 µM and 10.6 µM | Potency [8] 49 µM

C#C[C@]1(O)CC[C@H]2[C@@H]3CCc4cc(O)ccc4[C@H]3CC[C@@]21C
active: Potency [10] 100 µM and 61.9 µM | Potency [12] 8.65 µM and 19.5 µM
12.2 µM (active) and inactive: Potency [15]
inactive: Potency [1] | Potency [2] | Potency [3] | Potency [8] | Potency [9] | outcome [16] | outcome [11] | Potency [13] | outcome [14]

COc1ccc(O)cc1
inactive: Potency [1] | Potency [2] | Potency [3] | Potency [6] | Potency [8] | Potency [10] | outcome [11] | Potency [12] | Potency [13] | outcome [14] | Potency [15]
active: Potency [9] 86.5 µM and 89.8 µM and 49.2 µM

Cc1ccc(O)c(-n2nc3ccccc3n2)c1
inactive: Potency [3] | Potency [4] | Potency [6] | Potency [17] | Potency [7] | Potency [8] | Potency [9] | Potency [19] | outcome [11] | Potency [12] | Potency [13] | outcome [14] | Potency [15]
active: Potency [1] 2.5 µM and 1.59 µM and 3.09 µM | Potency [5] 24.1 µM and 21.7 µM and 8.41 µM | Potency [18] 27.1 µM and 8.63 µM and 11.9 µM | Potency [10] 100 µM and 89.8 µM | activity change, positive = activation ([20]; at 42.5 µM (top of the series)) 147% | activity change, positive = activation ([20]; at 92.4 µM (top of the series)) 109% and 139%

Cn1cnc2c1c(=O)[nH]c(=O)n2C
inactive: Potency [1] | Potency [2] | Potency [3] | Potency [4] | Potency [6] | Potency [8] | Potency [9] | outcome [11] | Potency [12] | Potency [13] | outcome [14] | Potency [15]

CCCCOCCOCCSC#N
inactive: Potency [1] | Potency [3] | Potency [4] | Potency [5] | Potency [6] | Potency [7] | Potency [8] | Potency [9] | outcome [16] | outcome [11] | Potency [12] | Potency [13] | outcome [14] | Potency [15]

CCCCCCCCOc1ccc(C(=O)c2ccccc2)c(O)c1
inactive: Potency [1] | Potency [3] | Potency [5] | Potency [6] | Potency [17] | Potency [18] | Potency [8] | Potency [9] | Potency [10] | Potency [19] | activity change, positive = activation ([20]; at 42.5 µM (top of the series)) -7.25% | activity change, positive = activation ([20]; at 92.4 µM (top of the series)) 6.94% and -4.94% | outcome [11] | Potency [12] | Potency [13] | outcome [14] | Potency [15]
active: Potency [4] 7.5 µM

Cc1cccc(C)c1O
inactive: Potency [1] | Potency [3] | Potency [4] | Potency [5] | Potency [6] | Potency [17] | Potency [18] | Potency [8] | Potency [9] | outcome [16] | Potency [19] | activity change, positive = activation ([20]; at 92.4 µM (top of the series)) 7.32% and 4.77% | outcome [11] | Potency [12] | Potency [13] | outcome [14] | Potency [15]

CCCCNC(=O)NS(=O)(=O)c1ccc(N)cc1
inactive: Potency [1] | Potency [3] | Potency [4] | Potency [5] | Potency [6] | Potency [17] | Potency [18] | Potency [8] | Potency [9] | Potency [19] | activity change, positive = activation ([20]; at 42.5 µM (top of the series)) -4% | activity change, positive = activation ([20]; at 92.4 µM (top of the series)) 2.9% | outcome [11] | Potency [12] | Potency [13] | outcome [14] | Potency [15]

CC(=O)/C=C/C1=C(C)CCCC1(C)C
inactive: Potency [1] | Potency [2] | Potency [3] | Potency [6] | Potency [8] | Potency [9] | outcome [11] | Potency [12] | Potency [13] | outcome [14] | Potency [15]
